Inconclusive results are not listed. Activity calls are given as the source filed them. The call rests on the fitted dose curve; in most records, active means well fitted activation curve with a large enough effect; inconclusive means small, poorly fitted or top-dose-only effect, or effect the other way; inactive means flat fitted curve, though single readings scatter.

The experiment can be described thus: Cellular Toxicity (caspase-3) NIH 3T3 (AID 666).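 Further: caspase signal read after 16 h compound exposure.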 The note with it: NIH 3T3 caspase-3 activation, apoptosis/toxicity, 0% DMSO, 100% is 100 µM tamoxifen; series mostly up to 92.2 µM; caspase-3 activation: at the top concentration. From the text: NIH Chemical Genomics Center [NCGC]
NIH Molecular Libraries Screening Centers Network [MLSCN]
National Institutes of Environmental Health Sciences [NIEHS]
National Toxicology Program [NTP]
We have developed a 1536-well cell-based assay for quantitative high throughput screening (qHTS) against a number of cell lines to determine in vitro caspase 3/7 of small molecules. This particular assay uses the NIH 3T3 cell line which is derived from mouse fibroblasts.
NCGC Assay Protocol Summary:
The Caspase-Glo 3/7 assay (Promega) is a homogeneous method to measure caspase-3 and caspase-7 activities in cultured cells. The quantitation of caspase 3/7 activity is based on the cleavage of a peptide-aminoluciferin substrate. After caspase cleaves the substrate the free aminoluciferin is liberated and serves as the substrate of luciferase, which generates the light. The luminescent signal is proportional to amount of caspase 3/7 activity present.
Using the Caspase-Glo 3/7 assay, the amount of caspase 3/7 activity was measured in the NIH 3T3 cell line with complete culture medium following compound treatment for 16 hours. The assay was performed in opaque white 1536-well plates. In the screen, tamoxifen and doxorubicin were used as positive controls. Library compounds were measured for their ability to cause the activation of caspase 3/7 in the cell line, as reflected by an increase in luminescence signal, in a concentration-dependent manner. Data were normalized to the controls for basal activity (DMSO only) and 100% stimulation (100 uM tamoxifen). AC50 values were determined from concentration-response data modeled with the standard Hill equation.
qHTS protocol for caspase 3/7 assay in NIH 3T3 cells
[Step] [Parameter] [Value] [Description]
1. Reagent; 5 uL; 1000 NIH 3T3 cells/well
2. Time; 5 hr; 37 °C incubation
4. Controls; 23 nL; Tamoxifen 0.23 uM to 100 uM & Doxorubicin 7.0 pM to 100 uM
5. Time; 16 hr; 37 °C incubation
6. Reagent; 5 uL; Caspase-Glo 3/7 reagent
7. Time; 20 min; Room Temperature
8. Detection; Luminescence; Viewlux plate reader
Keywords: caspase 3/7, apoptosis, NIH 3T3 cell line, luminescence, NTPHTS, NTPHTS_NCGC, NIEHS, EPA, DSSTox, MLSMR, MLSCN, NIH Roadmap, qHTS, NCGC
As for `O=C1NC(=O)c2cc([N+](=O)[O-])ccc21`, the “caspase-3 activation” value was -1.02% (inactive).

With `O=Cc1ccc(Cl)cc1`, the “caspase-3 activation” value was -2.77% (inactive).

As to `O=C(O)/C=C/C(=O)O`, the “caspase-3 activation” value is 0.291% (inactive).

With `CC(=O)c1cc(C)oc1C`, the “caspase-3 activation” value is -1.93% (inactive).

Take `O=C(O)c1ccccc1Cl`: the “caspase-3 activation” value was -2.2% (inactive).

On to `O=Cc1ccc(C(=O)O)cc1`, for which the “caspase-3 activation” value is -5.1% (inactive).

Regarding `C=CCCCC`, the “caspase-3 activation” value was 2.74% (inactive).

Turning to `Nc1nc(-c2ccccc2)cs1`, the “caspase-3 activation” value was -14.3% (inactive).

With `NC(=O)c1cccc([N+](=O)[O-])c1`, the “caspase-3 activation” value is 4.22% (inactive).

For `Cc1ccc2ncccc2c1`, the “caspase-3 activation” value was -2.88% (inactive).

With `O=Nc1ccc(NO)cc1`, the “caspase-3 activation” value is -7.67% (inactive).

As to `C=CCCCCCC`, the “caspase-3 activation” value is 0.397% (inactive).

As to `O=[N+]([O-])c1cccc(Cl)c1`, the “caspase-3 activation” value was -5.66% (inactive).

For the compound `Cc1ccc(N(C)C)cc1`, the “caspase-3 activation” value was 0.107% (inactive).

Consider `N#CC1(O)CCCCC1`, for which the “caspase-3 activation” value is -3.14% (inactive).

For `ClC/C=C/CCl`, the “caspase-3 activation” value is -2.33% (inactive).

Turning to `NC=O`, the “caspase-3 activation” value is 0.426% (inactive).

In the case of `CC(=O)Nc1ccccc1C`, the “caspase-3 activation” value is -6.59% (inactive).

Regarding `OC/C(Br)=C(\Br)CO`, the “caspase-3 activation” value was 0.534% (inactive).

Take `CNc1ccccc1`: the “caspase-3 activation” value was 1.69% (inactive).

With `C[C@@H]1CC2(OC[C@]3(C)O[C@H]23)O[C@H]2C[C@@]3(C)[C@@H]4CC[C@H]5C(C)(C)C(O[C@@H]6OC[C@@H](O)[C@H](O)[C@H]6O)CC[C@@]56C[C@@]46CC[C@]3(C)[C@@H]12` (stereo not given in full), the “caspase-3 activation” value was 7.72% (inactive).

As to `Cc1ccc2cccnc2c1`, the “caspase-3 activation” value was 4.57% (inactive).

In the case of `Nc1cc(Cl)c(N)c(Cl)c1`, the “caspase-3 activation” value is -1.62% (inactive).

Take `O=Cc1c(Cl)cccc1Cl`: the “caspase-3 activation” value was 6.19% (inactive).

Regarding `CC/C(C)=N/O`, the “caspase-3 activation” value was -0.478% (inactive).

On to `C=CC(=O)OCCCC`, for which the “caspase-3 activation” value was 1.24% (inactive).

For `C=C(C)C(=O)OCC(C)C`, the “caspase-3 activation” value was -0.0449% (inactive).

In the case of `C=CCOC(=O)COCCC(C)C`, the “caspase-3 activation” value is -2.72% (inactive).

Take `CCCCOCCOCCOCCCC`: the “caspase-3 activation” value was -5.97% (inactive).

Consider `CC(C)=CCC/C(C)=C/C=O`, for which the “caspase-3 activation” value was -1.38% (inactive).

With `Nc1c(Cl)cc(Cl)cc1Cl`, the “caspase-3 activation” value was 2.97% (inactive).

On to `c1ccc2[nH]cnc2c1`, for which the “caspase-3 activation” value is 1.56% (inactive).

On to `CC(C)C(C)C`, for which the “caspase-3 activation” value was 1.18% (inactive).

For `C[C@@H]1CC2(OC3C[C@@]4(C)C5=CC[C@H]6C(C)(C)C(O[C@@H]7OC[C@@H](O)[C@H](O)[C@H]7O)CC[C@@]67C[C@@]57CC[C@]4(C)C31)OC(O)C1(C)OC21` (stereo not given in full), the “caspase-3 activation” value is -0.61% (inactive).

With `CCC1CO1` (stereo not given), the “caspase-3 activation” value was 0.118% (inactive).

For `Nc1nc2ccccc2[nH]1`, the “caspase-3 activation” value was -3.43% (inactive).

For the compound `C=C(C)C(=O)OCCCCCC`, the “caspase-3 activation” value is -3.9% (inactive).

As for `O=C1OC(=O)c2cc([N+](=O)[O-])ccc21`, the “caspase-3 activation” value is 1.9% (inactive).

In the case of `CC(=O)c1ccc([N+](=O)[O-])cc1`, the “caspase-3 activation” value is -3.96% (inactive).

Regarding `Cc1ccc2c(c1[N+](=O)[O-])C(=O)c1ccccc1C2=O`, the “caspase-3 activation” value was -4.48% (inactive).

The record behind these values is PubChem BioAssay (NCATS).
